CYP2C9 activ: human CYP2C9 activators, primary screen, biochemical, luminescence; recombinant CYP2C9, luciferin-H conversion; hits give high values; factor 1 = untreated enzyme, 0 = blocked; activation factor at 5 µM; 96,000 compounds, 1.4% hits;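 active means activation factor of 2 or more for CYP2C9 at a 5 µM dose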;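 further: 0 = sulfaphenazole-blocked wells and 1 = vehicle-only wells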
Target sequence (P11712 whole entry, looked up): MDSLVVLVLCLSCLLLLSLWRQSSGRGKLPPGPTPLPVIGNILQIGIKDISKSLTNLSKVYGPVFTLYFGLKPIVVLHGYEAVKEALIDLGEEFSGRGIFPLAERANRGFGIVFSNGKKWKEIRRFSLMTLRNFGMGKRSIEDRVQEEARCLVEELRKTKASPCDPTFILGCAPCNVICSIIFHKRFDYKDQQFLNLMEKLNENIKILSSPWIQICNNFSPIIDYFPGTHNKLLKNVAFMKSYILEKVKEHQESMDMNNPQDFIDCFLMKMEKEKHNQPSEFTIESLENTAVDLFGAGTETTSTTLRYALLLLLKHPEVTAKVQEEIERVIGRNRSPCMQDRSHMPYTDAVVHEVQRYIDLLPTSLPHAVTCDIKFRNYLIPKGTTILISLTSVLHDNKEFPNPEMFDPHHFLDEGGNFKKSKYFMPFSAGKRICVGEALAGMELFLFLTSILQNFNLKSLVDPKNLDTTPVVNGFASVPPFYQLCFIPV
sEH inh: soluble epoxide hydrolase inhibitors, primary screen, biochemical, human sEH; recombinant human sEH enzymatic activity assay; inhibition, % at 2 µM; 91,000 compounds, 0.34% hits; in the data active means inhibition above about 80%
CYP2C19 act: human CYP2C19 activators, primary screen, biochemical, luminescence; Cytochrome P450 2C19 (Homo sapiens), P33261; recombinant CYP2C19, luciferin-H EGE luminescence; hits give high values; 0 = fully inhibited enzyme, 1 = untreated enzyme; activation factor at 5 µM; 96,000 tested, under 10 active; AID 1025, 2008;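 active means activation factor of at least 2 at 5 µM in the primary screen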;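 further: 0 = wells with 2.5 mM tranylcypromine and 1 = vehicle-only wells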
CYP2C9 inhib: blockers of cytochrome P450 2C9 activity – biochemical, luminescence, ADME assay, primary screen; P11712; CYP2C9 Supersomes, luciferin-H conversion; inhibition, % at 5 µM; 96,000 compounds, 20% hits; AID 777, 2007;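 active means blocking of liver enzyme CYP2C9 beyond about 50% at 5 µM, limit read from the data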
CYP2C19 inhib: blockers of cytochrome P450 2C19 activity – biochemical, luminescence, ADME assay, primary screen; P33261; CYP2C19 Supersomes, luciferin-H EGE luminescence, 30 min; inhibition, % at 5 µM; 96,000 compounds, 21% hits;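 active means CYP2C19 inhibition above a set limit at 5 µM in the primary screen, cut at about 50% in these data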;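 further: plate controls were negative control wells for no effect and 2.5 mM tranylcypromine positive control for full effect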
sEH act: soluble epoxide hydrolase activators, primary screen, biochemical, human sEH | 91,000 compounds, 0.04% hits | activation, % at 2 µM | purified human sEH enzymatic activity, activator screen | Bifunctional epoxide hydrolase 2 (Homo sapiens), P34913; in the data active means activation above about 37%
An asterisk follows results filed as active; · = not tested or not shown. An excerpt weighted towards active compounds, which were near 27% of everything screened.

SMILES	CYP2C9 activ	sEH inh	CYP2C19 act	CYP2C9 inhib	CYP2C19 inhib	sEH act
O=C(CSc1ccc2c(c1)OCCO2)Nc1ccc2c(c1)OCO2	0.1	26.5	0	92.4*	99.6*	-25.5
CC(=O)c1cccc(NC(=O)C2C3C=CC(C4CC34)C2C(=O)O)c1 (stereo not drawn)	0.9	3.1	0.9	11.2	8.5	-3.8
O=C(Nc1ccc2c(c1)OCO2)C1CCN(C(=O)c2cccs2)CC1	0.6	·	0.9	39.1	14.9	·
COCCNC(=O)COc1ccc(C)cc1C	0.9	-1.8	0.3	9.1	66.8*	0.5
Cc1ccc(C23CC4CC(CC(CC(=O)N5CCOCC5)(C4)C2)C3)cc1	·	-4.6	·	·	·	1.1
COc1cc(C2C(C#N)=C(N)N(Nc3ccccc3)C3=C2C(=O)CC(C)(C)C3)ccc1OCc1ccccc1 (stereo not drawn)	0.2	21.8	0.8	79.1*	21.1	-19.7
CN1Cc2c(N3CCOCC3)nc(SCc3ccccc3)c(C#N)c2CC1(C)C	0.1	·	0.6	90.7*	40.6	·
O=C(CSc1nc2ccccc2n1CC(=O)N1CCCC1)NCc1ccc2c(c1)OCO2	1	2.3	0.8	1.7	18.8	-1.6
CCCSc1nc(C)c(CC(=O)O)c(=O)[nH]1	1	1.3	1	-1.0	-2.6	0.4
Cc1oc2c(c1C(=O)NCCCC(=O)O)CCCC2	0.9	-8.4	1	5.7	-3.2	6.5
CCOC(=O)c1cc(NC(=O)CSc2nnc(CN3CCOCC3)n2C)ccc1Cl	·	-6.6	·	·	·	3.0
Cn1c(=O)c2nnn(/N=C(\c3ccccc3)C3CC3)c2n(C)c1=O	0.9	-11.6	0.7	9.5	28.8	13.0
COc1ccc(-c2coc3cc(O)ccc3c2=O)cc1OC	2.1*	-10.5	0.9	-106.3	5.4	10.8
CCC1c2ccc(C)n2CCN1C(=O)Nc1ccc(F)cc1 (stereo not drawn)	0.8	10.4	0.7	15.1	27.7	-10.0
O=C(Nc1ccccc1)OCN1C(=O)c2ccccc2C1=O	1.3	5.3	0.8	-27.1	21.4	-5.6
Cc1cc(C)c(C#N)c(SCCS(=O)(=O)Cc2ccccc2)n1	1.8	-2.8	0.9	-76.3	8.0	2.3
CCOC(=O)CSc1snnc1-c1ccccc1	0.8	-2.0	0.6	24.5	37.6	5.2
O=C(/C(=C/c1ccc(Cl)cc1)c1nc2ccccc2[nH]1)c1cccs1	0	-6.3	0.2	99.1*	76.4*	6.0
O=C(CCc1ccccc1)Nc1nc2nc(-c3ccccc3)cc(=O)n2[nH]1	0.8	-6.2	1	23.9	-0.3	6.3
O=C(Nc1ccc(Nc2ccccc2)cc1)C1CC1	0.5	7.0	0.4	50.1*	58.9*	-6.3
CCCCn1nnnc1SCC(=O)Nc1ccc(F)cc1	0.3	-4.3	0	71.2*	97.3*	3.0
O=c1[nH]c(NCCO)nc2c1C1(CCCC1)Cc1ccccc1-2	0.7	-6.4	0.9	25.5	7.0	6.3
CC(=O)Nc1ccc(S(=O)(=O)N2CCN(c3cc(C)nc4ccccc34)CC2)cc1	0.3	-0.4	0.6	66.2*	44.8	0.7
COc1ccc(CNC(=O)C(c2cccs2)N(C(=O)c2csnn2)C2CC2)cc1 (stereo not drawn)	1	-13.2	0.8	-1.8	15.8	11.0
CC(=O)c1cn(CC(=O)NCc2ccc3c(c2)OCO3)c2ccccc12	·	3.7	·	·	·	0.1
SMILES	CYP2C9 activ	sEH inh	CYP2C19 act	CYP2C9 inhib	CYP2C19 inhib	sEH act
N#C/C(C(=O)N1CCOCC1)=C1/SC=C(c2ccccc2)N1c1ccccc1	·	-5.1	·	·	·	7.6
CCCCOC(=O)Nc1cc(OC)c(Cl)cc1OC	0.4	·	0	61.3*	98.4*	·
Cn1c(=O)oc2cc(S(=O)(=O)NCc3ccccc3)ccc21	1.7	-11.2	0.4	-67.5	59.2*	5.1
CCN1C(=O)c2ccccc2S(=O)c2ccc(C(=O)NCCCN3CCCC3=O)cc21 (stereo not drawn)	0.9	·	1.1	14.5	-14.1	·
COc1ccc(CNC(=O)c2cccc(N3CCCC3=O)c2)cc1	0.3	-3.9	0.3	71.4*	71.6*	5.4
CCCc1cc(Nc2ccccc2OCC)n2ncnc2n1	1	-22.2	0.6	2.7	39.7	24.2
Cn1c(C(=O)NC2CCCCC2)cc2sccc21	0.8	2.2	0.4	17.5	55.1*	-2.7
COc1ccc(-c2cn3c4c(sc3n2)CCCC4)cc1	0.2	-6.8	0.1	78.3*	85.7*	7.2
Cc1cccc(C)c1NC(=O)CSc1nc(COc2ccccc2)nc2ccccc12	0.1	6.1	0.3	89.6*	66.3*	-8.0
COC(=O)c1ccccc1NC(=O)c1cccc(NC(=O)CSCc2ccccc2)c1C	1.4	11.4	1.2	-35.1	-16.2	-11.4
COc1cc(OC)cc(C(=O)NCCn2ccc3ccccc32)c1	0.9	-5.1	0.2	10.0	77.7*	4.3
CCOC(=O)N1CCN(C(=O)CN(Cc2ccc(Cl)cc2)S(=O)(=O)c2ccc(C)cc2)CC1	0.1	-17.9	0	90.2*	96.1*	13.8
C=CCOc1cccc(C2C(C(=O)c3ccco3)=C(O)C(=O)N2CCN2CCOCC2)c1 (stereo not drawn)	0.9	·	1	5.4	3.8	·
Cc1cc(NC(=O)CSc2nc3c(sc4ccccc43)c(=O)n2CCCN2CCOCC2)n[nH]1	0.8	-2.3	0.5	19.8	52.0*	1.0
c1ccc(N2CCCCC2)c(NC2=NCCC2)c1	0.8	·	0.9	18.0	5.8	·
Cc1ccc(NC2=NC3(CCCCC3)N=C(N)N2)c(C)c1	1	-2.8	0.9	0.9	5.0	1.1
COc1cccc(NC(=O)CC2C(=O)NC3CCCCC3N2C(=O)c2ccc(F)cc2)c1 (stereo not drawn)	0.5	23.9	0.8	49.6	18.4	-24.0
Cc1nc2nc(COc3ccccc3)[nH]n2c(=O)c1Cl	0.3	·	0.7	74.6*	31.4	·
CCCn1nnnc1SCC(=O)NCc1ccc2c(c1)OCO2	0.5	5.9	0.3	53.4*	65.9*	-6.3
CCOc1ccc(NC(=O)CCN2CCN(S(=O)(=O)c3ccc(OC)cc3)CC2)cc1	0.5	-1.4	0.5	53.2*	45.9	-0.9
O=C(Cn1c(=O)oc2cc(S(=O)(=O)N3CCCC3)ccc21)NC1CCCc2ccccc21 (stereo not drawn)	0.4	·	0.9	58.4*	12.5	·
Cn1c(=O)c2c(nc(Br)n2CCSc2nnnn2-c2ccccc2)n(C)c1=O	0.8	-5.8	0.6	19.8	40.1	8.6
Cc1cccc(C(CC(=O)N2CCCC2)c2ccccc2)c1O (stereo not drawn)	0.3	6.9	0.2	73.4*	84.0*	-5.4
COc1ccc(-c2noc(CCC(=O)Nc3cc(Cl)c(OC)cc3OC)n2)cc1	0.5	8.5	0.2	54.2*	81.6*	-8.7
Cc1ccc(C2(C(F)(F)F)NC(=O)N3CCCN=C3S2)cc1 (stereo not drawn)	0.8	·	0.2	16.3	76.2*	·
